Test results: PubChem BioAssay (EPA / NIEHS)
Calls of active or inactive are those of the source. Rule for the calls: active = hit-call score of the fitted dose curve at least 0.9, where 1 is the maximum; inactive = score below 0.9.

tested on: TTR (gene 7276); assay: CCTE_GLTED_hTTR_0.125uM: CCTE's human Transthyretin (hTTR) Inhibition Assay, with 0.125uM TTR, Great Lakes Toxicology and Ecology Division (GLTED) Lab (AID 2284431)
Protocol: CCTE_GLTED_hTTR is a cell-free, single-readout assay designed to test the chemicals' ability to displace T4 from the human transthyretin (TTR) protein. TTR (at 0.125uM or 0.5uM) is incubated in presence of test chemical for 2 hours during which disrupting chemicals displace ANSA from the TTR protein. Results read fluorescence at 380 excitation and 475 emission.CCTE_GLTED_hTTR_0.125uM is the assay component measured from the CCTE_GLTED_hTTR assay. It is designed to make measurements of fluorescent polarization, using a form of binding reporter, as detected with Fluorescence signals by Fluorescence technology.Data from the assay component CCTE_GLTED_hTTR_0.125uM was analyzed at the assay endpoint CCTE_GLTED_hTTR_0.125uM in the positive analysis fitting direction relative to DMSO as the negative control and baseline of activity. Using a type of binding reporter, loss-of-signal activity can be used to understand a chemical's ability to displace T4 from transthyretin. To generalize the intended target to other relatable targets, this assay endpoint is annotated to the 'transporter' intended target family, where the subfamily is 'hormone carrier protein'.
Human transthyretin (TTR) assay, developed at Great Lakes Toxicology and Ecology Division (GLTED) within the EPA's Center for Computational Toxicology and Exposure (CCTE), is designed to test the chemicals' ability to displace T4 from the TTR protein. TTR (0.125uM) is incubated in presence of test chemical for 2 hours during which disrupting chemicals displace ANSA from the TTR protein. Results read fluorescence at 380 excitation and 475 emission.

SMILES | AC50
COP(=S)(OC)Oc1nc(Cl)c(Cl)cc1Cl | 0.274 µM (active)
C=CC1(C)OC(=O)N(c2cc(Cl)cc(Cl)c2)C1=O (stereo not given) | 1.68 µM (active)
COC(=O)C(C)Oc1ccc(Oc2ccc(Cl)cc2Cl)cc1 (stereo not given) | 1.12 µM (active)
Cc1cc(Cl)ccc1OCC(=O)O | 22.1 µM (active)
CCCN(CCC)c1c([N+](=O)[O-])cc(S(N)(=O)=O)cc1[N+](=O)[O-] | 9.88 µM (active)
CCON=C(CC)C1=C(O)CC(c2c(C)cc(C)cc2C)CC1=O (stereo not given) | 9.92 µM (active)
Fc1ccc(Oc2ccnc3cc(Cl)cc(Cl)c23)cc1 | 2.74 µM (active)
Cc1ccc(-c2c(Cl)nc(C#N)n2S(=O)(=O)N(C)C)cc1 | 0.0946 µM (active)
O=C(O)COc1nc(Cl)c(Cl)cc1Cl | 6.69 µM (active)
Oc1ccccc1-c1ccccc1 | 14.2 µM (active)
